# Assay outcomes from PubChem BioAssay.
# This is a sample that favours compounds with a hit; in the whole collection about 31% have one here.
# CYP2C19 inhib: blocks human cytochrome P450 2C19; CYP2C19 Supersomes, luciferin-H EGE luminescence, 30 min; AID 778; 96,000 tested, 21% active; inhibition, % at 5 µM;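 active = CYP2C19 inhibition above a set limit at 5 µM in the primary screen, cut at about 50% in these data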;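 also: plate controls were negative control wells for no effect and 2.5 mM tranylcypromine positive control for full effect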
# Target sequence (P33261 whole entry, looked up): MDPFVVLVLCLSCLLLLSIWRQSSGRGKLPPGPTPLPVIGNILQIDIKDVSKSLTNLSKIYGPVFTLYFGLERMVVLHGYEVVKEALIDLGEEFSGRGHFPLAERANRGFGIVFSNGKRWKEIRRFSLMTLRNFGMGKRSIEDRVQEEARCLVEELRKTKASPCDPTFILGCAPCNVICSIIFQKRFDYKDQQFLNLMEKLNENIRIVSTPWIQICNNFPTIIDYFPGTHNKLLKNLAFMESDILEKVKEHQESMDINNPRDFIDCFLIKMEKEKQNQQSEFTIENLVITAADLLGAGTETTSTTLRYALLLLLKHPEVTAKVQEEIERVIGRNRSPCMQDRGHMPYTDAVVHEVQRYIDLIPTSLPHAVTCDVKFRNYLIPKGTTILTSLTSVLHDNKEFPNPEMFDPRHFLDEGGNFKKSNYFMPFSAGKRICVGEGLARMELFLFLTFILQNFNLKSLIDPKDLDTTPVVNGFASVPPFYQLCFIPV
# CYP2C9 inhib: blocks human cytochrome P450 2C9 | P11712 | CYP2C9 Supersomes, luciferin-H conversion, luminescence | 96,000 tested, 20% active | AID 777 | inhibition, % at 5 µM;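 active = blocking of liver enzyme CYP2C9 beyond about 50% at 5 µM, limit read from the data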
# PLAP activator: human PLAP activation. purified PLAP enzyme, luminescent substrate read-out; active compounds read high. activation fold at 20 µM. 96,000 tested, 1.2% active; in the data active = activation fold above about 2
# CYP2C9 act: increases human cytochrome P450 2C9 activity. recombinant CYP2C9, luciferin-H conversion, luminescence; active compounds read high; factor 1 = untreated enzyme, 0 = blocked. activation factor at 5 µM. 96,000 tested, 1.4% active;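 active = activation factor of 2 or more for CYP2C9 at a 5 µM dose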;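 also: 0 = sulfaphenazole-blocked wells and 1 = vehicle-only wells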
# CYP2C19 activ: increases human CYP2C19 enzyme activity; AID 1025; activation factor at 5 µM; recombinant CYP2C19, luciferin-H EGE luminescence; active compounds read high; 0 = fully inhibited enzyme, 1 = untreated enzyme; 96,000 tested, under 10 active;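 active = activation factor of at least 2 at 5 µM in the primary screen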;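 also: 0 = wells with 2.5 mM tranylcypromine and 1 = vehicle-only wells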
# An asterisk follows results filed as active.
SMILES,CYP2C19 inhib,CYP2C9 inhib,PLAP activator,CYP2C9 act,CYP2C19 activ
CC(C)CCN1C(=O)CCC1(C)C(=O)NC1CCCCCCC1 (stereo not drawn),26.6,13.4,1,0.9,0.7
O=C(CSc1nnc2c(Cl)cc(Cl)cn12)NC1CCS(=O)(=O)C1 (stereo not drawn),8.1,25.7,1.1,0.7,0.9
Cc1ccc(C)c(NC(=S)NNC(=O)c2csc3c2CCCC3)c1,49.7,-13.6,1.2,1.1,0.5
Cc1nn(Cc2nc(-c3cccs3)no2)c(C)c1Br,75.1*,46.1,0.9,0.5,0.2
Brc1ccc(-c2noc(COc3ccc4c(c3)CCC4)n2)o1,19.8,64.2*,0.7,0.4,0.8
CC1(C)NC(=O)N(CCCCOc2ccc3c(c2)CCC3)C1=O,78.3*,32.9,1.4,0.7,0.2
Cc1ccc(C)c(S(=O)(=O)NCc2ccc(C(=O)N3CCC(Cc4ccccc4)CC3)cc2)c1,32.6,-29.6,1.3,1.3,0.7
N#CCSc1nc2ccccc2c(=O)n1CCC(=O)NC1CCCCC1,96.6*,-24.8,1,1.2,0
Brc1ccc(-c2nnc3n2-c2ccccc2CC3)cc1,86.2*,62.6*,1.6,0.4,0.1
Cc1cc(NC(=O)COC(=O)C2CCN(S(=O)(=O)c3cccc(Cl)c3Cl)CC2)no1,14.0,14.8,0.8,0.9,0.9
CN1CCN(S(=O)(=O)c2ccc(-c3ccccc3)cc2)CC1,44.0,24.9,0.9,0.8,0.6
O=C(CN1C2CCCC1CC(NC(=O)c1ccco1)C2)Nc1ccccc1 (stereo not drawn),87.2*,94.9*,1.3,0.1,0.1
CCOC(=O)c1ccc(NC(=O)CSc2nnc(CNc3ccc(OC)cc3)n2C)cc1,27.1,27.3,1,0.7,0.7
CC(C)(C)c1cc(CN2CCOCC2)c(C(=O)O)o1,-17.5,-17.1,1.2,1.2,1.2
Cc1ccc2c(c1)c1c(n2CC(O)CN2C(=O)CNC2=O)C(=O)CCC1 (stereo not drawn),23.5,7.1,1.2,0.9,0.8
CCCN(CC(=O)Nc1c(C)cccc1CC)C(=O)SCC,59.9*,21.5,1.1,0.8,0.4
Cc1ccc(C(=O)O/N=C(\N)c2cccc([N+](=O)[O-])c2)cc1,7.3,14.8,1.2,0.9,0.9
CCOC(=O)N1CCN(C(=O)CCc2ccc(S(=O)(=O)NCCc3ccccc3)cc2)CC1,82.3*,77.7*,1.7,0.2,0.2
COC(=O)c1ccc(C2C(C(=O)OCC(C)C)=C(C)N=C3SCCC(=O)N32)cc1 (stereo not drawn),75.5*,62.1*,1.3,0.4,0.2
C=CCn1c(SCC(=O)c2ccc(CNC(C)=O)o2)nc2ccccc2c1=O,23.6,39.9,1.5,0.6,0.8
CCOC(=O)N1CCN(C(=O)c2ccccc2Oc2ccccc2)CC1,42.4,94.4*,1.3,0.1,0.6
CC1(C)CC(NC(=O)c2cccc3ccccc23)CC(C)(C)N1,-8.7,14.2,0.8,0.9,1.1
CCCOc1ccccc1N/C(=N/c1nc(C)cc(C)n1)NC(=O)COc1ccc(OC)cc1,89.8*,92.4*,2.4*,0.1,0.1
CCOc1ccc(OCC)c(NC(=O)Nc2ccc3c(c2)N(C)C(=O)CS3)c1,58.1*,36.9,1.8,0.6,0.4
Cc1ccc2[nH]c(=O)c(C(c3nnnn3C3CCCC3)N(Cc3cccnc3)Cc3ccco3)cc2c1 (stereo not drawn),20.9,45.3,1,0.5,0.8
SMILES,CYP2C19 inhib,CYP2C9 inhib,PLAP activator,CYP2C9 act,CYP2C19 activ
CCN(CC)CCn1c(NCc2ccc(OC)cc2)nc2ccccc21,-7.3,-3.3,1.1,1,1.1
CC1CCN(C(=O)CSc2nnc(CNC(=O)c3ccco3)o2)CC1,-7.2,-9.7,0.9,1.1,1.1
O=C(NC(CSCc1ccccc1)C(=O)N/N=C/c1ccc(O)cc1O)c1ccc([N+](=O)[O-])cc1 (stereo not drawn),22.8,26.1,2.7*,0.7,0.8
CC(C)(C)C1CCC(C(=O)Nc2ccccc2)CC1 (stereo not drawn),13.8,32.5,1,0.7,0.9
COc1ccccc1-c1c(C(F)(F)F)oc2cc(OC(=O)c3cccc([N+](=O)[O-])c3C)ccc2c1=O,75.6*,73.3*,1.1,0.3,0.2
Cc1ccc([N+](=O)[O-])cc1NC(=O)CCCOc1ccccc1,31.4,-129.7,0.8,2.3*,0.7
